# Screening data from PubChem BioAssay.
# Hits are enriched below; roughly 9.9% of the tested compounds scored in any of these assays.
# MCF10A rerep = DNA re-replication induction in MCF 10a cells; AID 624296; MCF 10A DNA re-replication, Hoechst nuclear intensity, 48 h; Potency, µM (top dose mostly 46.1 µM), most hits filed as activators; 350,000 tested, 2.9% active; note: nearly all actives have a fitted effect of over 50% in size
# KB-V1 cytotox = kills drug-selected multidrug resistant KB-V1 cells. KB-V1 MDR cells viability, CellTiter-Glo, 72 h. Potency, µM (top dose mostly 46.1 µM), hits mostly cytotoxic. 400,000 tested, 3.4% active; note: nearly all actives have a fitted effect of over 60% in size
#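 Cytotoxicity via CellTiter-Glo luminescence after 72 h compound exposure at 37 degrees C. Cells: drug-selected KB-V1 line, DMEM phenol-red free plus 10% FBS. Compounds tested at multiple concentrations; normalized data fitted to concentration-effect curves.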
# IL-1B inflam inh = inflammasome signaling inhibition, IL-1 beta readout; THP-1 LPS/ATP IL-1B secretion, AlphaLISA, 16 h; hits give low values; activity change, % at 57.5 µM; 360,000 tested, 4.7% active; AID 743279; in the data active = activity change below about -50%; inconclusive = mostly about -30% to -49%
#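 Secreted IL-1B measured by AlphaLISA bead assay after 16 h compound exposure of THP-1 cells; compounds (final up to 57.5 uM) added 1 h before LPS (250 ng/mL) and ATP (1.25 mM) stimulation; lower signal means less secretion.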
# SW480 rerep = inducers of DNA re-replication in SW480 colon cancer cells; 340,000 tested, 1.8% active; Potency, µM (titrated, usually from 46.1 µM), most hits filed as activators; SW480 DNA re-replication, Hoechst DNA content imaging, 48 h; note: nearly all actives have a fitted effect of over 55% in size
#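 Readout is total intensity of Hoechst-stained nuclei, excited at 405 nm and collected at 500-530 nm. Compound treatment lasted 48 hr at 37 C in 5% CO2 before staining.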
# KB-3-1 tox = kills parental KB-3-1 adenocarcinoma cells; KB-3-1 viability, CellTiter-Glo ATP luminescence, 72 h; Potency, µM (highest dose often 46.1 µM), actives largely listed as cytotoxic; 400,000 tested, 1.4% active; AID 1347075; note: nearly all actives have a fitted effect of over 60% in size
#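 Cytotoxicity measured as CellTiter-Glo luminescence after 72 h at 37 C. Compound titrations were pinned onto drug-naive KB-3-1 parental adenocarcinoma cells grown in DMEM with 10% FBS, and normalized data fitted to concentration-response curves.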
# Hits are given with their value; - = inactive; ? = inconclusive; . = no result shown; ! = not confirmed by another sample; [ ] = remark or other dose. Unless noted, calls come from the whole dose curve; as a rule, active = well fitted curve in the direction sought with a large enough effect; inconclusive = small, poorly fitted or top-dose-only effect, or another doubt; inactive = no such curve, though single readings can be large; an effect the other way counts as inactive or inconclusive.
SMILES,MCF10A rerep,KB-V1 cytotox,IL-1B inflam inh,SW480 rerep,KB-3-1 tox
O=C(N=Nc1c(O)n(Cc2ccccc2)c2ccccc12)c1cc2ccccc2cc1O,10µM,?,-,?,?
COc1ccc(C(=O)Nc2ccc3c(c2)OCCO3)cc1,?,?,-,7.3µM,-
CN[C@@H]1[C@H](O[C@H]2[C@H](O[C@H]3[C@H](O)[C@@H](O)[C@H](N=C(N)N)[C@@H](O)[C@@H]3N=C(N)N)O[C@@H](C)[C@]2(O)C=O)O[C@@H](CO)[C@H](O)[C@H]1O,-,.,.,-,.
CCN1CCN(c2cc(C)c3cc(NC(=S)NCc4cccs4)ccc3n2)CC1,7.3µM,-,-,?,-
Cc1cccc(S(=O)(=O)NCCNS(=O)(=O)c2cccc(C)c2)c1,-,-,-,-,-
COc1ccc(C(=O)Nc2ccc(-c3nc4ccccc4[nH]3)cc2)cc1OC,.,?,.,.,-
CCOc1ccccc1NC(=O)CSc1c(C)n[nH]c1C,?,-,-,-,-
CC(C)(C)c1ccc(-c2cc(C(=O)NNC(=O)Nc3ccccc3)c3ccccc3n2)cc1,?,-,-50.2,?,?
CCn1nc(NC(=O)COC)c2cc3cc(C)ccc3nc21,-,-,-,23µM,-
Cc1ccc(S(=O)(=O)N2C[C@H]3C(=O)C[C@@H](c4ccccc4)N(S(C)(=O)=O)[C@H]3C[C@H]2c2ccccc2)cc1,.,?,-92,.,-
S=C(Nc1ccc(Cl)cc1)c1nc2ccccc2s1,?,-,-,-,-
CCOC(=O)Cn1nc(-c2ccc(Cl)cc2)cc1N,-,-,-,-,-
COc1cc(SC)ccc1C(=O)NCCOc1ccc(Cl)cc1,-,20.6µM,-,-,-
CCOc1cc(C(=O)N2CC(=O)Nc3ccc(F)cc3C2c2ccccc2)cc(OCC)c1OCC (stereo not given),.,-,.,.,-
COc1cccc(CC(=O)Nc2sc3c(c2C(N)=O)CCCC3)c1,-,?,-,-,-
CCc1ccc(NC(=O)CCc2ccc(C)o2)cc1,16µM,-,-,?,?
CSc1ccc(-c2nc(CSCC(=O)N3CCOCC3)c(C)o2)cc1,-,5.2µM,-,-,?
CCCCn1c(N)c(N(CC(C)C)C(=O)COC(=O)C2(c3ccccc3)CC2)c(=O)[nH]c1=O,-,-,-,-,-
COc1cc(SC)ccc1C(=O)NCCc1ccccc1,?,-,-,?,?
COc1ccc([N+](=O)[O-])cc1NCc1ccccc1C,5.8µM,-,-,?,-
Cn1c2ccc(F)cc2c2ncn(Cc3ccco3)c(=O)c21,?,4.11µM,-,-,-
C[C@H]1CN([C@@H](C)CO)C(=O)CCCn2cc(nn2)CO[C@@H]1CN(C)C(=O)OCc1ccccc1,.,-,-,.,-
Cc1cc(SCC(=O)N/N=C/c2ccc(O)cc2O)nc2ccccc12,-,-,-,12µM,?
CC[n+]1c(/C=C/C=C/N(C(C)=O)c2ccccc2)sc2cc(OC)ccc21,-,13µM,-117.4,?,3.26µM
CCN(CC)S(=O)(=O)c1ccc(C)c(NC(=O)CSc2nc3ccccc3[nH]2)c1,-,?,-,.,-
SMILES,MCF10A rerep,KB-V1 cytotox,IL-1B inflam inh,SW480 rerep,KB-3-1 tox
Cc1[nH]nc(SCC(=O)NCc2ccc(F)cc2)c1[N+](=O)[O-],-,-,-,-,-
COc1ccccc1/C=C/C(=O)Nc1ccc2c(c1)CCC2,-,-,?,-,-
O/N=C/c1ccc2cccc(OCc3ccccc3)c2n1,-,-,-,-,-
COc1ccc2cc(C(=O)/C=C/c3cc(OC)c(O)c(OC)c3)ccc2c1,9.2µM,-,-98,?,?
O=C(O)c1cc([N+](=O)[O-])ccc1N1CCCCC1,-,-,-,-,-
O=C1c2cccc3c(N4CCCCC4)ccc(c23)C(=O)N1c1cccc(O)c1,11.6µM,?,-67.7,?,?
CC1=C(C(=O)Nc2ccccc2)C(c2ccncc2)C(C#N)=C(SCC(=O)NC2CC2)N1 (stereo not given),-,-,-,-,-
N=c1n(CCO)c2ccccc2n1Cc1ccc(Cl)cc1,-,-,-51.7,-,-
COc1ccc(N2CCN(c3ccc(-c4nc(-c5ccccc5C)no4)cc3[N+](=O)[O-])CC2)cc1,.,?,.,.,-
CCOC(=O)c1nc(N2CCN(c3ccc(F)cc3)CC2)c2c(C)noc2n1,.,-,.,.,-
COc1cccc(NC(=O)c2oc3ccccc3c2NC(=O)C(C)(C)C)c1,26µM,-,-,?,-
CCCS(=O)(=O)NC(=O)C1(C)CCCN(C(=O)Cc2ccc3ccccc3c2)C1 (stereo not given),.,-,-,.,-
Cc1cccc(CS(=O)(=O)c2nnc([C@H](Cc3ccccc3)NC(=O)OC(C)(C)C)o2)c1,3.3µM,?,?,?,?
O=C(Nc1cccc(F)c1)C1CCCN(c2cnccn2)C1 (stereo not given),-,?,-,-,-
COC1=C(Nc2ccc(C)cc2)C(=O)c2ccccc2C1=O,?,18.4µM,-76.5,?,-
COc1ccccc1C(CNC(=O)c1ccc(-c2ccccc2Cl)o1)N1CCCC1 (stereo not given),?,?,-57,-,?
COCCn1c(C)cc(O)c(C(c2ccccc2OC)N2CCN(c3ccccc3)CC2)c1=O (stereo not given),.,-,.,.,-
COc1ccc(CCNC(=O)c2cc3c(=O)n4ccccc4nc3n(CCCN3CCOCC3)c2=N)cc1OC,-,-,-,?,-
COc1cc2nc(=S)n3[nH]c(COc4ccccc4C)nc3c2cc1OC,-,0.92µM,-,-,?
O=C(CCCCn1c(=O)c2ccccc2n(Cc2ccc(F)cc2)c1=O)NCc1ccco1,18.4µM,5.8µM,-,?,11.6µM
O=C(c1ccccc1F)n1c2c(c3ccccc31)CCCC2,15µM,?,-,?,?
O=C(Nc1ccccc1)c1cccc(S(=O)(=O)NCc2ccco2)c1,-,23µM,-,-,?
COc1cc2sc3ccc(-c4ccc5[nH]ccc5c4)cc3c(=O)c2cc1OC,-,?,-,?,-
Nc1nonc1C(=O)NCCNCc1cc(Br)ccc1OCc1ccccc1F,-,?,-56,-,?
Cc1ccc(S(=O)(=O)CCN2CCN(c3ccccc3)CC2)cc1,?,-,-,-,-
SMILES,MCF10A rerep,KB-V1 cytotox,IL-1B inflam inh,SW480 rerep,KB-3-1 tox
CCN1C(=O)N/C(=C/c2cc(C)n(Cc3ccccc3)c2C)C1=O,?,-,-,?,-
O=C(COCC(=O)NCc1ccccc1)NCc1ccccc1,-,-,-,-,-
CCC(C)Sc1cc(-c2nc3ccccn3c2NC2CCCCC2)ccc1OC (stereo not given),21µM,12µM!,-91,16µM,?
CCOC(=O)C1(CCOc2ccccc2)CCN(Cc2cccc3nonc23)CC1,?,-,-,-,-
C=CCn1c(C)cc(C2=NNC(=NCc3ccccc3)SC2)c1C,?,9.2µM,-,?,?
C(=N\N1CCOCC1)/c1nc(-c2ccccc2)n2ccccc12,-,-,-,-,-
